From PubChem BioAssay AID1159580 (chemical genetic matrix, 2015)
Hit rate of the full screen: of about 5,500 compounds, about 2,000 (36%) were called active. Not shown: some 18% with an inconclusive outcome. Cut-off read from the data, not from the text of the source: active = normalized growth mostly below about 0.91 (no sharp cut-off); inconclusive = no clear call, values can overlap the other calls; inactive = mostly above about 0.92. The list shows a part of the results.

Test: chemical genetic growth profiling, strain panel (AID 1159580);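 note: tested at 20 µM; growth read once vehicle control cultures reached saturation at 30 °C; 1 = growth at the plate median or of vehicle wells; lower values mean less growth of the strain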
Conditions: growth OD
[1] = S. cerevisiae deletion strains, locus YDR150W, strain NUM1, active compounds read low
[2] = S. cerevisiae deletion strains, locus YMR263W, strain SAP30, active compounds read low
[3] = S. cerevisiae deletion strains, locus YPL055C, strain LGE1, active compounds read low
[4] = S. cerevisiae deletion strains, locus YPL241C, strain CIN2, active compounds read low

Measured: normalized growth

NCC(O)C1CCCCCCC1 (configuration not stated)
inactive: S. cerevisiae deletion strains, locus YAL040C, strain CLN3, active compounds read low 1.01 | S. cerevisiae deletion strains, locus YCL061C, strain MRC1 (second series), active compounds read low 1.01 | [1] 0.995 | S. cerevisiae deletion strains, locus YDR363W, strain ESC2, active compounds read low 0.994 | S. cerevisiae deletion strains, locus YER002W, strain NOP16, active compounds read low 0.999 | [2] 0.999 | S. cerevisiae deletion strains, locus YNL175C, strain NOP13, active compounds read low 1.01 | S. cerevisiae deletion strains, locus YNL197C, strain WHI3, active compounds read low 1.01 | S. cerevisiae deletion strains, locus YNL224C, strain SQS1, active compounds read low 1 | S. cerevisiae deletion strains, locus YOR083W, strain WHI5 (second series), active compounds read low 1.04 | [3] 0.992 | [4] 1

COc1ccc(CN2C(=O)CSC2c2ccccn2)cc1 (configuration not stated)
inactive: S. cerevisiae deletion strains, locus YAL013W, strain DEP1, active compounds read low 1.01 | S. cerevisiae deletion strains, locus YBR229C, strain ROT2, active compounds read low 0.995 | S. cerevisiae deletion strains, locus YCL061C, strain MRC1, active compounds read low 0.977 | S. cerevisiae deletion strains, locus YDL101C, strain DUN1, active compounds read low 1.01 | S. cerevisiae deletion strains, locus YDL134C, strain PPH21, active compounds read low 1 | [1] 1.01 | S. cerevisiae deletion strains, locus YEL061C, strain CIN8, active compounds read low 1.01 | S. cerevisiae deletion strains, locus YGR078C, strain PAC10, active compounds read low 1.01 | S. cerevisiae deletion strains, locus YHR030C, strain SLT2, active compounds read low 0.998 | S. cerevisiae deletion strains, locus YHR087W, strain rtc3, active compounds read low 1.01 | S. cerevisiae deletion strains, locus YJL187C, strain SWE1, active compounds read low 0.989 | S. cerevisiae deletion strains, locus YJR043C, strain POL32, active compounds read low 0.995 | S. cerevisiae deletion strains, locus YJR075W, strain HOC1, active compounds read low 1.01 | S. cerevisiae deletion strains, locus YKL190W, strain CNB1, active compounds read low 1 | S. cerevisiae deletion strains, locus YLR039C, strain RIC1, active compounds read low 0.97 | S. cerevisiae deletion strains, locus YLR058C, strain SHM2 (second series), active compounds read low 0.991 | S. cerevisiae deletion strains, locus YLR085C, strain ARP6, active compounds read low 0.971 | S. cerevisiae deletion strains, locus YLR262C, strain YPT6, active compounds read low 0.953 | S. cerevisiae deletion strains, locus YML094W, strain GIM5, active compounds read low 1.02 | S. cerevisiae deletion strains, locus YMR219W, strain ESC1, active compounds read low 0.993 | [2] 0.993 | S. cerevisiae deletion strains, locus YNL153C, strain GIM3, active compounds read low 0.999 | S. cerevisiae deletion strains, locus YNL298W, strain CLA4 (second series), active compounds read low 0.994 | S. cerevisiae deletion strains, locus YNL322C, strain KRE1, active compounds read low 1 | S. cerevisiae deletion strains, locus YNR030W, strain Alg12, active compounds read low 1 | S. cerevisiae deletion strains, locus YOL006C, strain TOP1, active compounds read low 0.988 | [3] 1 | [4] 1.07 | S. cerevisiae deletion strains, locus YPR135W, strain CTF4, active compounds read low 0.985 | S. cerevisiae strains, strain wild type, active compounds read low 1
